GDH-TPI counter: GDH-TPI coupling enzyme inhibitors, primary screen, artefact control for M. tuberculosis FBA inhibitor project, biochemical, absorbance, full deck. AID 588335, 2011. GDH-TPI coupled enzyme counterscreen, NADH absorbance. inhibition, % at 4.8 µM. 360,000 compounds, 1.2% hits; in the data active = inhibition above about 30%;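 also: 0% = DMSO wells and 100% = wells lacking the enzyme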
BoNT-F LC inh: BoNT/F light chain protease inhibitors, primary screen, biochemical, flow cytometry, MLPCN library; Multiplex microsphere protease cleavage assay; inhibition, % at 10 µM; 360,000 compounds, 0.22% hits; AID 588497, 2011; in the data active = inhibition above about 35%, passing the limit was not always enough; inconclusive = no clear call, values can overlap the other calls; also: plate controls were buffer without enzyme for full effect and enzyme alone for no effect
Mtb FBA inh: Mtb FBA enzyme inhibitors, primary screen, biochemical, fluorescence, strain H37Rv. purified M. tuberculosis FBA, fluorescence read-out. inhibition, % at 1 µM. 360,000 compounds, 2.3% hits. AID 588726, 2011; in the data active = inhibition above about 27%;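 also: 0% = vehicle and 100% = reference inhibitor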
Bead autofluor: compound fluorescence in toxin protease inhibitor counterscreen; compound autofluorescence counterscreen, microsphere flow cytometry; stronger effect = higher value; fluorescence intensity (concentration not given with the values); 360,000 compounds, 3.1% hits; in the data active = fluorescence intensity above about 16000; inconclusive = no clear call, values can overlap the other calls
BoNT A protease: BoNT/A light chain protease inhibitors, primary screen, biochemical, flow cytometry, MLPCN library | multiplex microsphere protease substrate cleavage | Botulinum neurotoxin type A light chain protease (Clostridium botulinum A str. ATCC 3502) | inhibition, % at 10 µM | AID 588499, 2011 | 360,000 compounds, 0.17% hits; also: plate controls were buffer without enzyme for full effect and enzyme alone for no effect
Anthrax LF prot: Bacillus anthracis LF protease inhibitors, primary screen, biochemical, multiplex microsphere, MLPCN library; Lethal factor (Bacillus anthracis), P15917; multiplex microsphere protease cleavage assay; inhibition, % at 10 µM; 360,000 compounds, 0.12% hits; AID 588501, 2011; also: plate controls were buffer without enzyme for full effect and enzyme alone for no effect
* = called active by the depositor; ? = inconclusive; ! = a repeat was not active. Most compounds without a hit are left out; they make up all but 6.6% or so of the library. Rule as the data show it, unless noted: active = inhibition above about 30%; inconclusive = no clear call, values can overlap the other calls; inactive = below that.

SMILES	GDH-TPI counter	BoNT-F LC inh	Mtb FBA inh	Bead autofluor	BoNT A protease	Anthrax LF prot
C=CCn1c(O)c(N=NC(=S)Nc2ccc(OC)c(Cl)c2)c2ccccc21	45.7*	5.8	0.1	8602	29.3	30.4*
CC(C)C(c1nnnn1C(C)(C)C)N1CCN(c2cccc(Cl)c2)CC1 (stereo not drawn)	-3.1	?	10.5	4275	0.9	-5.8
CCOc1ccc(C(=O)N(CN2CCCC2=O)c2ccccc2)cc1	1.0	0.0	2.2	19439*	?	-0.3
CCOc1ccc(-c2cccc(NS(=O)(=O)c3cccc([N+](=O)[O-])c3)c2)nn1	-0.9	-4.6	-1.8	4712	-0.9	-2.1
CC1(C(=O)NCc2ccc(C(F)(F)F)cc2)CCN1C1Cc2ccccc2C1 (stereo not drawn)	-7.3	2.8	-2.7	3547	0.0	-6.4
Cc1cccn2cc(-c3c[nH]c4ccccc34)nc12	4.4	-2.8	194.9*	4446	0.1	-0.2
Cc1cc(/C=C(\C#N)C(=O)OCC(=O)Nc2ccc(OC(F)F)cc2)c(C)n1CC(C)C	30.9*	1.8	0.1	10544	-0.1	-3.9
Cc1ccc(N(Cc2ccccc2)C(=O)c2ccc(S(=O)(=O)N3CCOCC3)cc2)cc1	5.7	-176.7	-1.7	27784*	-120.8	-23.7
Cc1ccccc1-c1ccc(C(=O)NCc2ccccc2)o1	6.7	1.6	12.4	3818	-0.4	-11.6
CCOc1cc(NC(=O)C2CCCO2)c(OCC)cc1NC(C)=O (stereo not drawn)	12.8	-7.5	-1.2	17626*	-3.4	-3.2
C[C@@H]1CN([C@@H](C)CO)C(=O)c2cc(C#CC3CCCCC3)cnc2O[C@@H]1CN(C)S(=O)(=O)c1ccc(F)cc1	6.2	-1.7	-1.8	3860	-0.2	0.1
O=C(CC1C(=O)NCCN1C(=O)Nc1ccccc1)Nc1ccc2c(c1)OCCO2 (stereo not drawn)	12.4	-5.2	-4.3	16409*	-0.5	-3.1
COc1ccc(N2C(=O)c3ccccc3NC2c2ccc(OC)c(COc3ccccn3)c2)cc1 (stereo not drawn)	15.1	-16.4	14.4	2042	0.3	1.1
COC(=O)c1cc(C(=O)c2ccc(Cl)cc2Cl)cn1C	3.9	0.2	-2.8	21700*	?	-2.0
CC(C)(C)N/N=C/c1cc(Cl)cc([N+](=O)[O-])c1O	8.6	-0.7	-4.9	2521	0.2	-1.4
COCCCNC(=S)N/N=C/c1ccc(N(C)C)cc1	14.8	-4.0	48.1*	4420	0.2	1.0
O=C(c1ccc(Cl)s1)N1CCCC1	9.3	-5.4	2.4	24368*	-4.0	-0.7
Cc1ccc(S(=O)(=O)c2nc(/C=C/c3ccccc3)oc2N2CCC(C(N)=O)CC2)cc1	19.5	-6.8	5.8	3015	-0.1	-3.2
O=C(O)CCC(=O)OCC1CCCCC1	-17.5	1.6	0.3	19321*	?	-0.2
CCn1nc(C)cc1C(=O)N1CCCC(Nc2ccc(C(C)C)cc2)C1 (stereo not drawn)	-2.0	7.2	-0.6	5661	0.8	-2.3
Cc1ccccc1C(=O)Nc1cccc(C(=O)N/N=C/c2ccc3c(c2)OCO3)c1	32.4*	-2.4	-3.4	3592	2.0	-3.8
CCN(CC)CCCN=C(C)c1c(O)n(C2CCCCC2)c(=O)[nH]c1=O	1.5	-4.2	4.3	16590*	-0.4	-1.0
CCCCn1c(N)c(Sc2ccc([N+](=O)[O-])cc2)c(=O)[nH]c1=O	23.8	4.1	-0.2	2848	-0.4	11.5
COc1ccc(NC(=O)CCC(=O)Nc2nnc(C(F)(F)F)s2)c(OC)c1	3.5	-2.0	0.8	18599*	1.4	-10.2
Cc1ccc2c(c1)N(C(=O)CCC(=O)N1CCC(C(N)=O)CC1)CC(C)O2 (stereo not drawn)	4.3	-3.6	3.3	4176	-0.5	-7.1
Cc1ccc(C(=O)N2CCN(c3ccc(NC(=S)NC(=O)Cc4ccccc4)cc3)CC2)cc1	16.7	-3.5	-5.4	22933*	1.0	-3.0
CN1OC[C@@H]2CN(Cc3cc(Cl)cc(Cl)c3)[C@H](c3cccc(-c4ccc(C#N)cc4)c3)C[C@@H]21	15.5	-4.7	1.0	3233	-0.9	-7.1
COc1ccc(/C=N/NC(=O)CCSc2nc3ccccc3s2)cc1	2.6	-7.0	-1.6	2382	-0.9	-0.1
CCOC(=O)N1CCN(c2c(Nc3ccc4c(c3)OCCO4)c(=O)c2=O)CC1	42.2*	-5.1	1.7	5650	0.4	5.4
